# Laboratory results: PubChem BioAssay (Tox21)
# Inconclusive results are not listed. Entries that show only a call come without a potency. The source made the active and inactive calls. Calls come from the whole dose curve.
# Biological target: D(2) dopamine receptor (Homo sapiens) (UniProt P14416)
# Test: Dopamine D2 receptor (DRD2) small molecule agonists, cell-based qHTS assay (AID 1963594); note: nearly all actives have a fitted effect of over 35% in size
# Settings: HEK293-DRD2 cAMP HTRF, agonist mode, 30 min; series mostly up to 92.4 µM
# Source text: National Center for Advancing Translational Sciences [NCATS]
# Division of Preclinical Innovation [DPI]
# U.S. Environmental Protection Agency [EPA]
# National Institutes of Environmental Health Sciences [NIEHS]
# National Toxicology Program [NTP]
# U.S. Food and Drug Administration [FDA]
# DRD2 is the D2 subtype of the dopamine receptor, which is coupled to Gi subtype of G protein-coupled receptor. This G protein-coupled receptor inhibits adenylyl cyclase activity. The DRD2-HEK293 cell line stably expressing D2 dopamine receptor can be used for screening agonists and antagonists of interactions between D2 and its ligands. The Hek293-DRD2 cAMP assay is based on HTRF technology. It measures changes of cAMP accumulation in response to Gi coupled GPCR activation or inhibition.
# Tox21 Assay Protocol Summary:
# DRD2-Hek293 cells were dispensed at 600 cells/3uL/well in 1536-well white plates using a Multidrop Dispenser. After the assay plates were incubated at a 37 C/5% CO2 incubator for 24 h, 1 uL of Ro20-1724 at final concentration of 0.1 mM was transferred to the assay plate by a Flying Reagent Dispenser. Following Ro20-1724 addition, 23 nL of compound dissolved in DMSO, positive controls or DMSO only was added to the assay plates via Wako pintool station. The assay plates were incubated at room temperature for 10 min. Next, 1 uL of NKH477 at 200nM was added into the plates. After the assay plates were incubated at room temperature for an additional 30 min, 2.5 ul/well of cAMP-d2 and 2.5 ul/well of anti-cAMP-cryptate were added respectively into the assay plates using a Flying Reagent Dispenser. The plates were incubated at room temperature for 1 h. The fluorescence intensity in the plates was measured at 340 nm excitation and 665 & 620 nm emission by an Envision plate reader.
# Chain of D(2) dopamine receptor (Homo sapiens) (P14416 whole entry, looked up): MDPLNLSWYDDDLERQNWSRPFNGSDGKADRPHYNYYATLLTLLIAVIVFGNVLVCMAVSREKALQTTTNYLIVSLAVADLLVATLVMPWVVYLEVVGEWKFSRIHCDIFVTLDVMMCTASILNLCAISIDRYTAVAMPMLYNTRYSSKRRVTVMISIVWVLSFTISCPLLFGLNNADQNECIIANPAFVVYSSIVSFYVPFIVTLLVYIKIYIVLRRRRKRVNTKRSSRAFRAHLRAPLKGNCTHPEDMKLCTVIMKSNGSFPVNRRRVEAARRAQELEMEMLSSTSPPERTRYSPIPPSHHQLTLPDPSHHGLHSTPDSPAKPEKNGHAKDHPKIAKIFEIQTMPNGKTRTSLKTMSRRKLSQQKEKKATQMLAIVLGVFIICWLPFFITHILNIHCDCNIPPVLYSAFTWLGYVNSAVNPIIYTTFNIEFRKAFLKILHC
row,Structure (SMILES),Potency
1,CCCCCCCCCCCC[N+](C)(C)Cc1ccccc1,inactive
2,CCCCOC(=O)CC(CC(=O)OCCCC)(OC(C)=O)C(=O)OCCCC,inactive
3,CC(O)COc1ccccc1 (stereo not given),inactive
4,CCCCOC(=O)COc1ccc(Cl)cc1Cl,inactive
5,COc1cc2c(c(OC)c1OC)-c1ccc(OC)c(=O)cc1[C@@H](NC(C)=O)CC2,inactive
6,C=CN1CCCC1=O,inactive
7,CC1=CC(C)(C)Nc2ccccc21,inactive
8,CCCc1c(OCCCCc2nn[nH]n2)ccc(C(C)=O)c1O,inactive
9,O=C(c1ccc(O)cc1)c1ccc(O)cc1O,inactive
10,O=C(Oc1ccccc1)c1ccccc1O,inactive
11,CC(=O)OCC(COC(C)=O)OC(C)=O,inactive
12,O=C1CCCC1,inactive
13,CCCCC(CC)C(=O)O (stereo not given),inactive
14,CC(=O)CC(C)(C)O,inactive
15,NCCS(=O)(=O)O,inactive
16,CCN1CCCC1=O,inactive
17,CC(C)C(=O)Nc1ccc([N+](=O)[O-])c(C(F)(F)F)c1,inactive
18,Cc1ccc(S(=O)(=O)O)cc1C,inactive
19,CCCOC(=O)NCCCN(C)C,inactive
20,C1CNCCN1,inactive

row,Structure (SMILES),Potency
1,O=C=NCCCCCCN=C=O,inactive
2,Nc1cc([N+](=O)[O-])ccc1C(=O)O,inactive
3,C/C=C/C(=O)N(CC)c1ccccc1C,inactive
4,OC1C(O)C(O)C(O)C(O)C1O (stereo not given),inactive
5,CCCCCCCCCCCCCCCCO,inactive
6,CCCCOCCO,inactive
7,OCc1cccnc1,inactive
8,O=C(/C=C/C=C/c1ccc2c(c1)OCO2)N1CCCCC1,inactive
9,CCCCCCCCCCCCCC[N+](C)(C)Cc1ccccc1,inactive
10,C#C[C@]1(O)CC[C@H]2[C@@H]3CCc4cc(OC)ccc4[C@H]3CC[C@@]21C,inactive
11,CN(C)CCOCCN(C)C,inactive
12,CC1(C)NC(=O)N(c2ccc([N+](=O)[O-])c(C(F)(F)F)c2)C1=O,inactive
13,O=c1ccc2ccccc2o1,inactive
14,C[C@]12CC[C@@H]3c4ccc(O)cc4CC[C@H]3[C@@H]1CC[C@H]2O,inactive
15,COc1ccc([N+](=O)[O-])cc1N,inactive
16,CCO[Si](CCCNC(N)=O)(OCC)OCC,inactive
17,OC[C@@H](O)[C@@H](O[C@@H]1O[C@H](CO)[C@H](O)[C@H](O)[C@H]1O)[C@H](O)[C@@H](O)CO,inactive
18,Cc1cc(Cc2ccc(N)c(C)c2)ccc1N,inactive
19,Oc1c(Cl)cc(Cl)c(Cl)c1Cc1c(O)c(Cl)cc(Cl)c1Cl,inactive
20,NNC(=O)c1ccncc1,inactive
